From PubChem BioAssay AID1159580 (chemical genetic matrix, 2015)
Hit rate of the full screen: of about 5,500 compounds, about 2,000 (36%) were called active. Inconclusive results (about 18%) are left out. Rule as the data show it: active = normalized growth mostly below about 0.91 (no sharp cut-off); inconclusive = no clear call, values can overlap the other calls; inactive = mostly above about 0.92. Some of the results follow.

Experiment: chemical genetic growth profiling, strain panel (AID 1159580);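 also: tested at 20 µM; growth read once vehicle control cultures reached saturation at 30 °C; 1 = growth at the plate median or of vehicle wells; lower values mean less growth of the strain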
Conditions: S. cerevisiae deletion strains, growth OD

Measured: normalized growth

FC(F)(F)C(Cl)Br (configuration not stated)
inactive: locus YAL021C, strain ccr4, hits give low values 1.02 | locus YAL026C, strain drs2, hits give low values 1.03 | locus YAL030W, strain snc1, hits give low values 1.02 | locus YBL061C, strain skt5, hits give low values 1.02 | locus YBR009C, strain hhf1, hits give low values 1.04 | locus YBR023C, strain chs3, hits give low values 1.03 | locus YBR171W, strain sec66, hits give low values 1.05 | locus YBR231C, strain swc5, hits give low values 1.03 | locus YBR279W, strain paf1, hits give low values 1.03 | locus YCL011C, strain gbp2, hits give low values 1.03 | locus YCL016C, strain dcc1, hits give low values 1.02 | locus YCL061C, strain MRC1, hits give low values 1.02 | locus YCL069W, strain vba3, hits give low values 1.02 | locus YCR088W, strain abp1, hits give low values 1.02 | locus YDL005C, strain med2, hits give low values 1.03 | locus YDL040C, strain nat1, hits give low values 1.02 | locus YDR001C, strain nth1, hits give low values 1.01 | locus YDR069C, strain doa4, hits give low values 1.02 | locus YDR137W, strain rgp1, hits give low values 1.07 | locus YDR159W, strain sac3, hits give low values 1.04 | locus YDR195W, strain ref2 1.05 | locus YDR297W, strain sur2, hits give low values 1.01 | locus YDR334W, strain swr1, hits give low values 1.02 | locus YDR335W, strain msn5, hits give low values 1.02 | locus YDR392W, strain spt3, hits give low values 1.01 | locus YEL003W, strain gim4, hits give low values 1.02 | locus YEL037C, strain rad23, hits give low values 0.997 | locus YEL061C, strain CIN8 (second series), hits give low values 1.02 | locus YER015W, strain faa2, hits give low values 1.02 | locus YER016W, strain bim1, hits give low values 1.04 | locus YER111C, strain swi4, hits give low values 1.03 | locus YER155C, strain BEM2 (second series), hits give low values 1.02 | locus YFR010W, strain ubp6, hits give low values 1.03 | locus YGL167C, strain pmr1, hits give low values 1.04 | locus YGL173C, strain kem1, hits give low values 1.02 | locus YGL227W, strain vid30, hits give low values 1.04 | locus YGL240W, strain doc1, hits give low values 1.02 | locus YGL253W, strain hxk2, hits give low values 1.02 | locus YHR013C, strain ard1, hits give low values 1.02 | locus YHR027C, strain rpn1, hits give low values 1.03 | locus YHR142W, strain chs7, hits give low values 1.03 | locus YJL092W, strain hpr5, hits give low values 1.01 | locus YJL095W, strain BCK1 (second series), hits give low values 1.01 | locus YJL115W, strain asf1, hits give low values 1.01 | locus YJL129C, strain trk1, hits give low values 1.06 | locus YJL154C, strain vps35, hits give low values 1.02 | locus YJL164C, strain tpk1, hits give low values 1.02 | locus YJL166W, strain qcr8, hits give low values 1.03 | locus YJL187C, strain SWE1, hits give low values 1.03 | locus YKL160W, strain elf1, hits give low values 1.02 | locus YKR026C, strain gcn3, hits give low values 1 | locus YKR091W, strain srl3, hits give low values 1.02 | locus YLL001W, strain dnm1, hits give low values 1.01 | locus YLL026W, hits give low values 1.02 | locus YLL041C, strain sdh2, hits give low values 1.02 | locus YLR027C, strain aat2, hits give low values 1.02 | locus YLR221C, strain rsa3, hits give low values 1.02 | locus YLR258W, strain gsy2, hits give low values 1.02 | locus YLR262C, strain YPT6 (second series), hits give low values 1.04 | locus YLR320W, strain mms22, hits give low values 1.03 | locus YLR342W, strain FKS1, hits give low values 1.02 | locus YLR357W, strain rsc2, hits give low values 1.07 | locus YLR370C, strain arc18, hits give low values 1.03 | locus YLR384C, strain iki3, hits give low values 1.02 | locus YML120C, strain ndi1, hits give low values 1.03 | locus YMR058W, strain fet3, hits give low values 1.02 | locus YMR125W, strain sto1, hits give low values 1.02 | locus YMR129W, hits give low values 1.03 | locus YMR205C, strain PFK2, hits give low values 1.03 | locus YMR231W, strain pep5, hits give low values 1.02 | locus YNL071W, strain lat1, hits give low values 1.03 | locus YNL209W, strain ssb2, hits give low values 1.02 | locus YNL248C, strain rpa49, hits give low values 1.03 | locus YNL322C, strain KRE1 (second series), hits give low values 1.02 | locus YNR049C, strain mso1, hits give low values 1.02 | locus YOR001W, strain rrp6, hits give low values 1.04 | locus YOR070C, strain gyp1, hits give low values 1.01 | locus YOR080W, strain dia2, hits give low values 1.02 | locus YOR083W, strain WHI5, hits give low values 1.01 | locus YOR106W, strain vam3, hits give low values 1.04 | locus YOR265W, strain rbl2, hits give low values 1.03 | locus YOR270C, strain vph1, hits give low values 1.08 | locus YOR290C, strain snf2, hits give low values 1.04 | locus YPL051W, strain arl3, hits give low values 1.04 | locus YPL078C, strain atp4, hits give low values 1.02 | locus YPL106C, strain sse1, hits give low values 1.02 | locus YPL240C, strain hsp82, hits give low values 1.02
